Hits are enriched below; roughly 5.3% of the tested compounds scored in any of these assays.
IMPase Li inh = cell-permeable IMPase inhibitors with lithium potentiation; Potency, µM (top dose mostly 59.4 µM), inactives show top-dose activity, negative = IMPase inhibition, hits mostly inhibitors; CHO-M1 cells, IP1 TR-FRET (IP-One), carbachol + lithium; actives 0.35% (n = 210,000); AID 1457;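 note: IP1 builds up when IMPase is blocked and the TR-FRET signal falls; potency is the fitted concentration of half-maximal effect; plate controls were basal vehicle for no effect and high inhibitor control for full effect; nearly all actives have a fitted effect of over 50% in size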
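Readout is a homogeneous TR-FRET IP1 immunoassay (Ex 320, Em 665 and 620), where raised cytosolic IP1 lowers signal. Cells were CHO-M1 treated 30 min at 37C with test compounds plus a little lithium; AC50 values came from Hill-equation fitting.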
IMPase inh = membrane-permeable compound that blocks inositol monophosphatase | P97697 | CHO-M1 cells, IP1 accumulation, HTRF TR-FRET ratio | inhibition (IP1 accumulation), % at 46.1 µM | 120,000 tested, under 10 active; active = well fitted curve in the direction sought with a large enough effect in the signal ratio, not every such curve was filed as active; inconclusive = small, poorly fitted or top-dose-only effect, or a change in a side signal; inactive = no such curve, though single readings can be large or run the other way; the % refers to the signal ratio;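 note: cells stimulated with carbachol in lithium chloride buffer; plate controls were DMSO basal wells for no effect and reference inhibitor wells for full effect; higher means more IMPase inhibition seen as more IP1 and lower FRET ratio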
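Elevated IP1 in lysates lowers TR-FRET signal (665/620 ratio and 620 channel reported). Cells were CHO-M1, given carbachol (50 uM as added) plus 50mM LiCl, pH 7.4, 30 min, 37C; compounds titrated up to 46 uM; AC50 by Hill equation.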
ALOX12 inhib = blocks human 12-lipoxygenase activity. Potency, µM (doses to about 57.1 µM), for inactives: at the highest dose activity change, negative = inhibition, hits mostly inhibitors. AID 1452. purified 12-hLO, xylenol orange hydroperoxide absorbance. actives 0.12% (n = 150,000); note: potency is the fitted concentration of half-maximal effect; nearly all actives have a fitted effect of over 55% in size
Target sequence (P18054 whole entry, looked up): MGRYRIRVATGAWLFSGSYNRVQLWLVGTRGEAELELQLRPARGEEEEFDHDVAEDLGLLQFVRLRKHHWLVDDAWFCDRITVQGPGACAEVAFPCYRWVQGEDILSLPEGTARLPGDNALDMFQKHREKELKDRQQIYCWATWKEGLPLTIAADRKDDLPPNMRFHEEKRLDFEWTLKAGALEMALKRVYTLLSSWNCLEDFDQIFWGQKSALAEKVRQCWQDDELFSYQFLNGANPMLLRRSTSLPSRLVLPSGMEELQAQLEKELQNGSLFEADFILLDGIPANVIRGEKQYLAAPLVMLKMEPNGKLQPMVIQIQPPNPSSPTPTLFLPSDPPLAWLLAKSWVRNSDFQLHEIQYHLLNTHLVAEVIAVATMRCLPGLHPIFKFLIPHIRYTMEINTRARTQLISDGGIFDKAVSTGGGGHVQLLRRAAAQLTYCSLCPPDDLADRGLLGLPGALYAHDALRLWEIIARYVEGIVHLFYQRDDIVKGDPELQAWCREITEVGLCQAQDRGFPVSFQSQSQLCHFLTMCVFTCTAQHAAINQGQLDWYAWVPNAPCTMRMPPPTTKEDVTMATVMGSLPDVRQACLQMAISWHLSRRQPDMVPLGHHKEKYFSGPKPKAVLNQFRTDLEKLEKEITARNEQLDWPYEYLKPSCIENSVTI
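Hydroperoxide output read as Fe(III)-xylenol orange absorbance, 573-to-405 nm ratio, after 30 min reaction with 40 uM arachidonic acid. Enzyme: 150 nM purified human 12hLO, 15 min compound preincubation; 25 mM Hepes pH 7.0, room temperature.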
15-hLO-2 inh = 15-hLO-2 (ALOX15B) enzyme inhibition. AID 881. purified 15hLO-2, xylenol orange hydroperoxide absorbance. Potency, µM (highest dose often 57.1 µM), for inactives: at the top dose activity change, negative = inhibition, hits mostly inhibitors. actives 0.56% (n = 110,000); note: potency is the fitted concentration of half-maximal effect; nearly all actives have a fitted effect of over 60% in size
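Read-out: hydroperoxide product oxidises ferrous iron, measured as xylenol orange complex via the 573-to-405 nm absorbance ratio after 30 min. Reaction: 50 nM enzyme, 15 min compound preincubation, 45 uM arachidonic acid, 90 min RT, Hepes pH 7.5 with Triton X-100.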
PNC assembly inh = perinucleolar compartment assembly inhibition. PC3M PTB-GFP, PNC prevalence imaging, 16 h; hits give low values. activity change (PNC), negative = inhibition, % at 10 µM. actives 3.1% (n = 140,000);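 active = readout at or below -70, meaning at least 70% loss of cells showing the perinucleolar compartment, a nuclear body marking cancer cells; inconclusive = readout between -30 and a set limit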;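 note: plate controls were DMSO wells for no effect and camptothecin positive control wells for full effect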
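Read-out is percentage of cells bearing a perinucleolar compartment, from automated 20x imaging of fixed, Hoechst-stained PC3M PTB-GFP cells. Cells were seeded 4 h, then exposed 16 h to compound (23 nl of library stock) in duplicate plates.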
HPGD block = inhibitors of human 15-hydroxyprostaglandin dehydrogenase (HPGD); P15428; actives 4.3% (n = 150,000); purified HPGD, NADH fluorescence kinetic, PGE2 substrate; Potency, µM, for inactives: at the highest dose activity change, negative = inhibition, usual class: inhibitors; active = well fitted inhibition curve with a large enough effect, not every such curve was filed as active; inconclusive = small, poorly fitted or top-dose-only effect, or another doubt; inactive = no such curve, though single readings can be large or run the other way; note: potency is the fitted concentration of half-maximal effect
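20 nM HPGD preincubated 15 min at room temperature with compound in 50 mM Tris-HCl pH 8, 0.01% Tween 20. Started with 1 mM NAD+ and 30 uM prostaglandin E2; NADH fluorescence (360/450 nm) read 5 times over 30-s intervals, last minus first.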
Starred values were filed as active, the others as inactive; ? = inconclusive; nt = no result shown; [ ] = remark or other dose. Unless noted, calls come from the whole dose curve; as a rule, active = well fitted curve in the direction sought with a large enough effect; inconclusive = small, poorly fitted or top-dose-only effect, or another doubt; inactive = no such curve, though single readings can be large; an effect the other way counts as inactive or inconclusive. Unless noted, % is set by controls: 0 for no effect and ±100 for the full control effect.

SMILES	IMPase Li inh	IMPase inh	ALOX12 inhib	15-hLO-2 inh	PNC assembly inh	HPGD block
COc1ccc(-n2c(=S)[nH]c3cc(C(=O)NCc4ccco4)ccc3c2=O)cc1OC	-16.8%[38.3 µM]	0.3	-2.9%	-14.4%	-21.9	-13.0%
O=[N+]([O-])c1ccccc1/C=N/Nc1nnc(-c2ccccc2)c(-c2ccccc2)n1	-1.4%	3.5	-2.7%	nt	-4.9	0.0%
O=c1[nH]c2ccc(Cl)cc2c(-c2ccccc2)c1SC(=S)N1CCOCC1	54.2%[38.3 µM]	5.1	-11.4%	?	0.0	20µM*
O=C(CSc1nncs1)Nc1ccc(Cl)cn1	-0.7%	-12.1	-1.0%	nt	-8.0	-6.3%
Cc1ccc(C(=O)OCC(=O)NCc2cccs2)cc1	-3.4%	0.2	1.0%	nt	39.4	?
CN(C)S(=O)(=O)c1cccc(-n2sc3ccccc3c2=O)c1	7.4%	nt	nt	nt	nt	nt
O=C1/C(=C/c2ccccc2[N+](=O)[O-])COc2ccccc21	9.5%	nt	nt	nt	nt	nt
Cc1ccc(C2NC(=O)Cc3ccccc32)cc1 (configuration not stated)	15.3%[38.3 µM]	-3.4	-4.9%	-0.2%	17.0	-16.1%
COC(=O)N1CCC2(CC1)CN(c1ccccc1)C2	1.7%	nt	-0.2%	-9.1%	nt	-3.1%
CN1CCN(C(=O)c2ccc3c(c2)OCCO3)CC1	1.1%	-8.1	1.8%	nt	10.0	15.8µM*
O=C(O)c1sccc1S(=O)(=O)Nc1ccc(Cl)cc1	-0.3%	nt	-10.1%	-2.4%	nt	-10.3%
CC(C)NC(=O)Nc1cccs1	-0.1%	3.7	-4.6%	nt	-100.0*	-14.7%
COc1ccc(NC(=S)Nc2cccc([N+](=O)[O-])c2)cc1	2.4%[38.3 µM]	0.5	9.1%	nt	-8.6	-7.3%
Cc1ccc(-c2nc(N/N=C/c3ccncc3)c3ccccc3n2)cc1	4.8%[38.3 µM]	10.8	-15.8%	13.4%	-83.3*	-23.9%
Cc1cccc2cc(CN(CCN(C)C)C(=S)Nc3ccccc3)c(=O)[nH]c12	9.1%	2.4	-3.1%	nt	-99.3*	-3.6%
O=C(NCC12CC3CC(CC(C3)C1)C2)c1nn2cccnc2c1Cl	28.6%[38.3 µM]	5.4	3.0%	-4.1%	32.4	17.8µM*
CCOc1cc(/C=N/O)cc(Br)c1OCC(=O)NCc1ccccc1	9.0%	nt	0.3%	nt	-19.9	17.8µM*
CN(C)S(=O)(=O)c1ccc2[nH]cc(/C=C/c3nc4ccccc4c(=O)n3-c3ccccc3)c2c1	-11.8%[38.3 µM]	-2.9	0.7%	-9.7%	-80.1*	256.5%
CCC(=O)/C=C1\Sc2ccc(OC)cc2N1CCO	3.9%	6.4	2.6%	nt	?	-4.2%
O=C(c1ccc(-n2cccc2)cc1)N1CCOCC1	25.8%[38.3 µM]	1.6	-0.7%	1.4%	-22.3	?
COc1ccc(Oc2ncc3ncc(=O)n(C)c3n2)cc1	16.2%	nt	nt	-4.1%	nt	nt
O=C(CSc1nc2ccccc2c2nc3ccccc3n12)NCc1ccco1	-14.3%	7.5	1.8%	?	-83.2*	?
COc1cccc(-c2cc(C(=O)N3CCc4ccccc4C3)no2)c1	12.3%	0.6	6.2%	8.7%	?	20µM*
Cc1nc2ccccc2c(=O)n1NC(=O)c1c(O)c2c(n(CC(C)C)c1=O)CCCC2	11.1%	?	-2.3%	nt	-94.5*	-15.9%
CNS(=O)(=O)c1cc(NC(C)=O)c(C)cc1C	0.1%	nt	1.0%	nt	?	-1.5%
SMILES	IMPase Li inh	IMPase inh	ALOX12 inhib	15-hLO-2 inh	PNC assembly inh	HPGD block
COc1ccc(CN2C3CCCC2CC(NC(=O)Nc2ccccc2C)C3)cc1 (configuration not stated)	15.1%	-3.3	1.2%	nt	-100.0*	-10.1%
COc1cc(N=c2ssnc2Cl)cc(OC)c1	45.9%[38.3 µM]	-6.4	10µM*	?	?	0.631µM*
Cc1ccccc1OC(C)C(=O)NC1CCCC1 (configuration not stated)	19.6%[38.3 µM]	-5.1	2.1%	2.3%[2.29 µM]	-12.4	12.6µM*
CN(C)C(=O)c1ccc(-c2ccc3ncnc(NC4CCNCC4)c3c2)cc1	-1.5%	nt	3.3%	3.5%	nt	?
O=C(Cc1cccs1)Nc1nc2c(s1)CCCC2	11.6%[38.3 µM]	0.0	-3.3%	?	-113.2*	-13.2%
Cc1ccc2nc(N3CCN(C=O)CC3)nc(-c3ccccc3)c2c1	0.4%	-5.9	-0.8%	nt	-100.0*	-25.1%
CC1CCCCC1NC(=O)CSc1nnc(-c2ccccc2)n1N (configuration not stated)	nt	5.9	-5.7%	0.2%	-121.8*	nt
COc1cc(Nc2ccccc2Cl)c([N+](=O)[O-])nc1[N+](=O)[O-]	13.9%[38.3 µM]	-7.1	1.3%	-21.3%	-92.3*	25.1µM*
Nc1ccccc1-c1nc2ccccc2[nH]1	-10.2%	-9.2	2.1%	10.0%	-83.4*	?
Cc1ccccc1SCc1noc(C(=O)NC(C)C)c1C(=O)O	-2.8%[38.3 µM]	9.2	0.4%	-11.2%	-90.7*	-21.6%
Cc1ccc(OCC(=O)NCc2cccs2)cc1	29.5%[38.3 µM]	6.9	0.9%	0.2%	?	22.4µM*
O=c1cnnc(N/N=C/C2CC=CCC2)[nH]1 (configuration not stated)	1.1%	nt	nt	nt	nt	nt
Cc1n(N)c2ccccc2[n+]1CC(=O)c1ccccc1	8.4%	nt	nt	nt	nt	nt
O=C(COC(=O)c1ccncc1)c1ccc(Cl)c(Cl)c1	3.9%	nt	nt	nt	nt	nt
O=C1C=C(NCCOC23CC4CC(CC(C4)C2)C3)C2(CCCCC2)O1	-2.7%	nt	nt	nt	nt	nt
Cc1ccccc1C(=O)NNC(=S)Nc1cccc(C(F)(F)F)c1	-4.8%	nt	-4.3%	nt	-111.9*	-23.8%
CCc1cc(C(=O)Cc2ccc(F)cc2)c(O)cc1O	-4.1%	3.7	7.5%	nt	?	-19.4%
Nc1nnc(SC2CC(=O)N(c3ccccc3)C2=O)s1 (configuration not stated)	2.4%[38.3 µM]	2.5	1.8%	-9.2%	11.0	31.6µM*
